IDE exosite FP: exo-site inhibitors of human IDE, primary screen, biochemical, fluorescence anisotropy, probe displacement; 17,000 compounds, 6.3% hits; purified IDE, FL-6b probe fluorescence polarization; active compounds read low; AID 1259349, 2017; Insulin-degrading enzyme (Homo sapiens), P14735; z-score at 20 µM;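 active = z-score of -3 or lower, meaning strong loss of probe binding signal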;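 also: His-tagged human IDE residues 42-1019 made in E. coli with 30 nM FL-6b probe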
Target sequence (P14735 42-1019 limits assumed): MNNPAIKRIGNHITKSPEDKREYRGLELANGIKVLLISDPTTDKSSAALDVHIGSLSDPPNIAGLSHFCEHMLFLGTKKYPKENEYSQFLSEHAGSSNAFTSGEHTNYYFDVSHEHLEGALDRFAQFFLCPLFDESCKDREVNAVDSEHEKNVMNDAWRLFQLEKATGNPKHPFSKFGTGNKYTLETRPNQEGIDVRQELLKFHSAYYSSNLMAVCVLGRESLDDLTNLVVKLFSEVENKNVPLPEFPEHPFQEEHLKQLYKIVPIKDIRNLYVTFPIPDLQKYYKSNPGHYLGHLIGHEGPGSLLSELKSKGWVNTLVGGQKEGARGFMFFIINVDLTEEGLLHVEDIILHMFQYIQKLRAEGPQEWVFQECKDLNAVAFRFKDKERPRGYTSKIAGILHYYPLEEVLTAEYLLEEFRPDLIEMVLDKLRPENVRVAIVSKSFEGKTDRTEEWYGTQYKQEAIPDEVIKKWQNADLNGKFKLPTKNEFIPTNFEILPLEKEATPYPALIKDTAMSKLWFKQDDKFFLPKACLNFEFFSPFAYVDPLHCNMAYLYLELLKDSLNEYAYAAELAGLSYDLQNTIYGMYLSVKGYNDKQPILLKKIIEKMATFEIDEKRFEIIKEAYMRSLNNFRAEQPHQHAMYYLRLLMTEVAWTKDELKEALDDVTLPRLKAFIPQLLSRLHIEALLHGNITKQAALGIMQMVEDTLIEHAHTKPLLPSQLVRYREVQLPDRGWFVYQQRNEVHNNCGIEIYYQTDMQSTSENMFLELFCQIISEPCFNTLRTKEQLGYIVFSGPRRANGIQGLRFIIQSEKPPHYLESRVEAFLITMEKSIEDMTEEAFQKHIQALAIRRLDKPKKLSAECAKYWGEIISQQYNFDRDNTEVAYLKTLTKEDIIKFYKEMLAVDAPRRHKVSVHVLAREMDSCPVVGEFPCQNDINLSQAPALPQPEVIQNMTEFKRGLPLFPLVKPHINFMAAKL
* hit, by the source's call; ! = a repeat was not active. This is one part of a sample in which hits are shown more often than they occur.

`O=C(Nc1cc(F)ccc1F)N1CCCCN2[C@H](CO)[C@@H](c3ccc(-c4cncnc4)cc3)[C@@H]2C1` gave IDE exosite FP -0.82.
`Cc1ccccc1-c1ccc([C@@H]2[C@@H](CO)N3C(=O)CN(C(=O)c4cccnc4)C[C@H]23)cc1` gave IDE exosite FP -3.
`COc1ccc(-c2ccc([C@@H]3[C@@H](C#N)N(C(=O)CN(C)C)[C@@H]3CO)cc2)cc1` gave IDE exosite FP 1.8.
For Cc1cccc(-c2ccc([C@@H]3[C@@H](CO)N4C(=O)CN(C(=O)c5cccnc5)C[C@H]34)cc2)c1 the results were IDE exosite FP -4.2*.
Screening CC(C)CC#Cc1ccc([C@H]2[C@@H](CO)N3C(=O)CN(C(=O)CN4CCOCC4)C[C@@H]23)cc1 returned IDE exosite FP 1.7.
For COc1cccc(C#Cc2ccc([C@@H]3[C@H](C#N)N(C(=O)C4CC4)[C@H]3CO)cc2)c1 the results were IDE exosite FP -0.13.
Screening COc1ccc2c3c(n(C)c2c1)[C@H](CO)N(Cc1ccccc1Cl)CC31CCN(C(=O)CC2CC2)CC1 returned IDE exosite FP -4.1*.
For O=C(C1CCCCC1)N1CC(=O)N2[C@@H](CO)[C@H](c3ccc(-c4cccnc4)cc3)[C@@H]2C1 the results were IDE exosite FP 1.4.
O=C(Nc1ccccc1F)N1CCCCN2[C@H](CO)[C@@H](c3ccc(C#Cc4cccnc4)cc3)[C@H]2C1 was read as IDE exosite FP -2.1.
`O=C(NC1CCCC1)N1CC(=O)N2[C@H](CO)[C@H](c3ccc(-c4ccc(F)cc4)cc3)[C@@H]2C1` gave IDE exosite FP 3.7.
O=C(Cc1cccnc1)N1CC(=O)N2[C@H](C1)[C@@H](c1ccc(-c3cccc(F)c3)cc1)[C@@H]2CO was read as IDE exosite FP -7*.
Screening CC(C)(C)[S@](=O)N1Cc2cc(C(=O)N[C@H]3CCN(Cc4ccccc4)C3)nc(-c3cccc(-c4cccnc4)c3)c2[C@@H]1CCO returned IDE exosite FP 1.7.
Screening CCC(=O)N1CC(=O)N2[C@H](CO)[C@H](c3ccc(C#Cc4cccc(OC)c4)cc3)[C@@H]2C1 returned IDE exosite FP -8.7*.
`C[C@H]1CN([C@@H](C)CO)C(=O)c2cc(-c3ccc(F)cc3)cnc2O[C@@H]1CN(C)S(C)(=O)=O` gave IDE exosite FP 1.2.
For CO[C@H]1CN(C)C(=O)c2cccc(C#N)c2OCC[C@@H]2CC[C@@H](OC)[C@H](CN(C)C(=O)[C@@H]1C)O2 the results were IDE exosite FP 1.2.
Screening CCCNC(=O)N1[C@H](C#N)[C@H](c2ccccc2-c2cccc(C)c2)[C@@H]1CO returned IDE exosite FP 0.52.
For CCCNC(=O)N1[C@H](CO)[C@@H](c2ccc(C3=CCCC3)cc2)[C@@H]1CN(C)C(C)=O the results were IDE exosite FP 1.8.
For O=C(c1ccc(F)cc1)N1CC(=O)N2[C@H](CO)[C@@H](c3ccc(C#CC4CC4)cc3)[C@@H]2C1 the results were IDE exosite FP 1.4.
Screening Cc1cccc(S(=O)(=O)N2[C@@H]3CNC[C@H]2C3c2ccc(-c3cncnc3)cc2)c1 (some centres not stated) returned IDE exosite FP 1.9.
`CCS(=O)(=O)Nc1ccc2c(c1)C(=O)N(C)[C@@H]1CC[C@H](CC(=O)N3CCN(C)CC3)O[C@@H]1CO2` gave IDE exosite FP 0.8.
Screening O=C(CN1CCOCC1)N1CCCCN2[C@H](CO)[C@@H](c3ccc(-c4ccccc4)cc3)[C@H]2C1 returned IDE exosite FP 3.6.
For N#Cc1ccc(-c2ccc([C@H]3[C@H](CO)N4CCCCN(S(=O)(=O)c5ccccc5)C[C@@H]34)cc2)cc1 the results were IDE exosite FP 2.1.
`C/C=C/c1ccc([C@@H]2[C@H](CO)N3C(=O)CN(S(=O)(=O)c4cccc(F)c4)C[C@@H]23)cc1` gave IDE exosite FP 2.1.
C/C=C/c1ccc([C@H]2[C@@H](CO)N[C@@H]2CN(CC(C)C)C(=O)c2ccccn2)cc1 was read as IDE exosite FP 0.72.
Screening COCC#Cc1ccc([C@H]2[C@@H](CO)N3CCCCN(C(=O)COC)C[C@@H]23)cc1 returned IDE exosite FP 4.1.
Screening Cc1ccc(-c2ccc([C@H]3[C@H](CO)N4C(=O)CN(C(=O)c5cccnc5)C[C@@H]34)cc2)cc1 returned IDE exosite FP -3.2*.
`O=C(Nc1ccccc1F)N1[C@@H]2CNC[C@H]1C2c1ccc(-c2ccccc2)cc1` (some centres not stated) gave IDE exosite FP 3.
`O=C(c1ccc(F)cc1)N1CC(=O)N2[C@H](CO)[C@@H](c3ccc(-c4ccccc4F)cc3)[C@H]2C1` gave IDE exosite FP 0.69.
O=C(Nc1ccccc1)N1CCCCN2[C@H](C1)[C@@H](c1ccc(C#Cc3ccccc3)cc1)[C@@H]2CO was read as IDE exosite FP 0.19.
CC(C)C#Cc1ccc([C@H]2[C@@H](CO)N3C(=O)CN(C(=O)NC4CCCC4)C[C@@H]23)cc1 was read as IDE exosite FP 0.77.
`O=C1CN(S(=O)(=O)Cc2ccccc2)C[C@H]2[C@H](c3ccc(C#Cc4cccc(F)c4)cc3)[C@H](CO)N12` gave IDE exosite FP 0.85.
CCCC#Cc1ccc([C@H]2[C@H]3CN(C(=O)c4ccc5c(c4)OCO5)CCCCN3[C@H]2CO)cc1 was read as IDE exosite FP 2.
For CN1C(=O)c2cc(NS(C)(=O)=O)ccc2OC[C@H]2O[C@H](CC(=O)N3CCOCC3)CC[C@@H]21 the results were IDE exosite FP -14*.
For CN(C)CC(=O)N1C[C@@H]2N[C@H](C1)C2c1ccc(/C=C/c2ccccc2)cc1 (some centres not stated) the results were IDE exosite FP -5.6*!.
Screening Cc1noc(C)c1S(=O)(=O)N(C)C[C@@H]1OCCCC[C@H](C)Oc2ccc(NS(=O)(=O)c3cn(C)cn3)cc2C(=O)N([C@H](C)CO)C[C@@H]1C returned IDE exosite FP 1.5.
`O=C(CC1CC1)N1CC(=O)N2[C@@H](CO)[C@H](c3ccc(C#Cc4cccc(F)c4)cc3)[C@@H]2C1` gave IDE exosite FP -1.5.
Screening O=C(c1ccc(F)cc1)N1CC(=O)N2[C@@H](CO)[C@H](c3ccc(-c4ccccc4F)cc3)[C@@H]2C1 returned IDE exosite FP 2.1.
Screening CCCC#Cc1ccc([C@H]2[C@@H](CO)N(S(C)(=O)=O)[C@H]2C#N)cc1 returned IDE exosite FP 2.6.
For CCC(=O)N1CC[C@H]2[C@H](CO)Nc3ccc(C#Cc4ccccc4F)cc3[C@H]21 the results were IDE exosite FP 3.7.
O=C(NC1CCCC1)N1CC(=O)N2[C@H](CO)[C@H](c3ccc(-c4cccnc4)cc3)[C@@H]2C1 was read as IDE exosite FP -3.4*.
For COc1cccc(C#Cc2ccc([C@H]3[C@@H](CO)N4C(=O)CN(C(=O)c5ccccc5)C[C@@H]34)cc2)c1 the results were IDE exosite FP 0.74.
Screening COc1ccccc1C(=O)N1C[C@@H]2[C@H](c3ccccc31)[C@H](CO)N2CC1CCCC1 returned IDE exosite FP -0.63.
For O=C1CNC[C@H]2[C@@H](c3ccc(C#CC4CCCC4)cc3)[C@H](CO)N12 the results were IDE exosite FP 4.1.
For COc1cccc(-c2ccc([C@@H]3[C@@H](CO)N4C(=O)CN(C(=O)c5ccncc5)C[C@H]34)cc2)c1 the results were IDE exosite FP 1.7.
